Test [1] can be described thus: APR_HepG2_NuclearSize_72hr: Apredica 72-hour HepG2 Assay for Nuclear Size (AID 2282925). Particulars: high-content imaging, actives raise or lower the signal. The method, boiled down: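 Nuclear size was read by high-content imaging of Hoechst 33342 stain after formaldehyde fixation. Compounds ran 72 h on HepG2 at 0.39 to 200 uM, with final DMSO 0.5% v/v. Curves fitted both directions relative to DMSO control.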

Test [2] in a line: ATG_CRE_CIS: Attagene CIS-FACTORIAL HepG2 Assay for human cAMP Responsive Element (CRE) binding protein 3 (AID 2282926). The note with it: HepG2 CRE cis-reporter, Attagene multiplexed mRNA; actives raise or lower the signal. The method, boiled down:
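Liver-derived HepG2, transfected with a CRE-containing reporter panel, exposed 24 h; transcript levels sized and quantified by capillary electrophoresis of labelled amplicons; signal changes either way referenced to vehicle.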

In test [3] the target is CCAAT/enhancer-binding protein beta (Homo sapiens) (UniProt P17676). Kind of test: ATG_C_EBP_CIS: Attagene CIS-FACTORIAL HepG2 Assay for human CCAAT/Enhancer Binding Protein (C/EBP) beta (AID 2282927). The note with it: HepG2 Attagene cis-factorial transcription factor reporter; actives raise or lower the signal. The procedure, abridged:
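Endogenous C/EBPb-driven reporter transcripts measured in transfected human HepG2 cells at 24 h via RT-PCR and capillary electrophoresis of labelled fragments. Activity fitted in both directions relative to DMSO baseline.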

A short description of test [4]: ATG_CMV_CIS: Attagene CIS-FACTORIAL HepG2 Assay for human CMV (Internal Marker) (AID 2282928).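 Also: endpoint acts as a background internal control marker rather than a target.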 The note with it: HepG2 CMV promoter reporter, transcription factor profiling; actives raise or lower the signal. The procedure, abridged: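 24 h chemical treatment, HepG2 with transient multi-reporter transfection; RNA → oligo(dT) RT → PCR → 6-FAM extension → HpaI digest → CE fluorescence. Bidirectional fit, DMSO negative control.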

Test [5] is described as follows: ATG_DR4_LXR_CIS: Attagene CIS-FACTORIAL HepG2 Assay for human Liver X Receptor (LXR), DR4 submotif (AID 2282929). Particulars: HepG2 Attagene DR4 cis-reporter, mRNA transcription; actives raise or lower the signal. The method, boiled down: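 HepG2 cells were transiently transfected with multiple cis-regulated reporter units and dosed for 24 hours. The DR4 reporter mRNA was quantified by RT-PCR, 6-FAM labelling and capillary electrophoresis. Bidirectional fits used DMSO as baseline.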

The target in test [6] is Aryl hydrocarbon receptor (Homo sapiens) (UniProt P35869). The test can be described thus: ATG_Ahr_CIS: Attagene CIS-FACTORIAL HepG2 Assay for human Aryl Hydrocarbon Receptor (Ahr) (AID 2282930). The note with it: HepG2 AhR cis-factorial reporter transcription; actives raise or lower the signal. The method, boiled down: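 Reporter mRNA levels, quantified by RT-PCR and fluorescent capillary electrophoresis, reflect endogenous AhR transcriptional activity in HepG2 cells carrying transfected cis-promoter reporter constructs. Readout at 24 h post-dose; gain or loss fitted against DMSO baseline.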
Chain of Aryl hydrocarbon receptor (Homo sapiens) (P35869 whole entry, looked up): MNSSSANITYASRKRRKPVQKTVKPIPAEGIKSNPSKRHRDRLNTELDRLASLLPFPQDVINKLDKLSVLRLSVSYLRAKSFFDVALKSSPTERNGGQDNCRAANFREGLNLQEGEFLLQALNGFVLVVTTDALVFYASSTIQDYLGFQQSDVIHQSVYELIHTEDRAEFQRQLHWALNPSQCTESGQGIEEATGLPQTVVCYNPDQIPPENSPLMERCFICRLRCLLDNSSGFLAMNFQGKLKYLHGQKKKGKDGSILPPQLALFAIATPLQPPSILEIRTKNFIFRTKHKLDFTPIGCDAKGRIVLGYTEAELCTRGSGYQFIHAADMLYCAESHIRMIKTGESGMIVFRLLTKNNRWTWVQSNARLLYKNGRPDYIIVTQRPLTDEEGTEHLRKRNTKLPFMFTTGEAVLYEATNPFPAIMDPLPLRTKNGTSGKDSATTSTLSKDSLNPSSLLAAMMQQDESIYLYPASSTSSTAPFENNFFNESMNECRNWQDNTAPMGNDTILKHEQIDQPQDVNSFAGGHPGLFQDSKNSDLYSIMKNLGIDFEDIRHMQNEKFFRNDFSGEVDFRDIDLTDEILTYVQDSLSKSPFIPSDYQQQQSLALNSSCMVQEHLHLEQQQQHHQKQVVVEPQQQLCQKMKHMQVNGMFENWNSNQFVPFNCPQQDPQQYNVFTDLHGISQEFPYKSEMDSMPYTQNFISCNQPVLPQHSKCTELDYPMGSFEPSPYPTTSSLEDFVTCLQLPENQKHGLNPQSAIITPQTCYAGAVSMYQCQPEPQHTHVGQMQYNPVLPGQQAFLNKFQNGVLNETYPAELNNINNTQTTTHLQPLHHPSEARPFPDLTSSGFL

Test [7] in a line: ATG_AP_1_CIS: Attagene CIS-FACTORIAL HepG2 Assay for human Activator Protein 1 (AP-1) (AID 2282931). The note with it: HepG2 Attagene cis-factorial AP-1 reporter mRNA; actives raise or lower the signal. The method, boiled down:
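HepG2 cells transiently transfected with cis-element-driven reporter transcription units, dosed for 24 hours. Reporter mRNA measured by RT-PCR, 6-FAM labelling, HpaI digestion and capillary electrophoresis. Bidirectional fitting against DMSO baseline.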

The nature of test [8]: ATG_AP_2_CIS: Attagene CIS-FACTORIAL HepG2 Assay for human Activator Protein 2 (AP-2) (AID 2282932). The note with it: HepG2 AP-2 cis-reporter, Attagene transcription factor profiling; actives raise or lower the signal. The method, boiled down: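 Endogenous transcription factor activity is reported through transfected multiplex reporter constructs in HepG2, after 24 h of compound exposure. Transcripts were quantified by RT-PCR and capillary electrophoresis of fluorescent fragments. Bidirectional fit against DMSO.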

Test [9] is described as follows: ATG_BRE_CIS: Attagene CIS-FACTORIAL HepG2 Assay for human Bone Morphogenetic Protein (BMP) Response Element (BRE) (AID 2282933). The note with it: HepG2 BMP response element reporter, Attagene transcription factor profiling; actives raise or lower the signal. The procedure, abridged:
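Endogenous transcription factor activity at a BMP response element was monitored in transfected HepG2 cells 24 h after dosing. Fluorescent RT-PCR products were resolved by capillary electrophoresis, and activity was fitted in both directions versus DMSO.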

Test [10] addresses Transcription factor E2F1 (Homo sapiens) (UniProt Q01094). The test can be described thus: ATG_E2F_CIS: Attagene CIS-FACTORIAL HepG2 Assay for human E2F Transcription Factor 1 (AID 2282935). The note with it: HepG2 Attagene cis-reporter, E2F reporter RNA transcripts; actives raise or lower the signal. The method, boiled down:
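Gain or loss of reporter transcript, fitted against DMSO, reflects E2F1-driven transcription. Transiently transfected HepG2 dosed 24 h before RNA isolation. Quantified by fluorescent RT-PCR products separated by capillary electrophoresis.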

The nature of test [11]: ATG_E_Box_CIS: Attagene CIS-FACTORIAL HepG2 Assay for human Enhancer Box (E-box) (AID 2282936). The note with it: HepG2 E-box cis-reporter transcription, actives raise or lower the signal. The method, boiled down:
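E-box-driven reporter transcripts measured in transiently transfected HepG2 after 24 h exposure: RNA reverse-transcribed, PCR-amplified, fluorescently labelled, digested and resolved by capillary electrophoresis. Gain or loss relative to DMSO.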

Test [12] in a line: ATG_M_61_CIS: Attagene CIS-FACTORIAL HepG2 Assay for M61 Transcription Factor (Internal Marker) (AID 2282937). Particulars: HepG2 Attagene CIS-FACTORIAL M61 internal marker reporter; actives raise or lower the signal. The procedure, abridged:
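HepG2 cells transiently transfected with multiplexed cis-promoter reporter units reporting endogenous transcription factor activity, measured 24 h after dosing. Reporter mRNA quantified by RT-PCR and capillary electrophoresis; bidirectional fit against DMSO baseline.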

A short description of test [13]: ATG_EGR_CIS: Attagene CIS-FACTORIAL HepG2 Assay for human Early Growth Response 1 (EGR1) (AID 2282938). The note with it: HepG2 Attagene CIS-FACTORIAL EGR reporter mRNA; actives raise or lower the signal. The method, boiled down: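 HepG2 cells transiently transfected with cis-element-driven multiplexed reporter units, dosed for 24 h. EGR1-element reporter mRNA quantified by RT-PCR, 6-FAM labelling, HpaI digestion and capillary electrophoresis; bidirectional fit versus DMSO.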

Test [14] is described as follows: ATG_M_19_CIS: Attagene CIS-FACTORIAL HepG2 Assay for M19 Transcription Factor (Internal Marker) (AID 2282939). Particulars: HepG2 Attagene CIS-FACTORIAL M19 internal marker reporter; actives raise or lower the signal. The procedure, abridged: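 Background-control endpoint from a multiplexed HepG2 reporter panel. Cells carrying cis-regulated reporter constructs are treated 24 h, then reporter transcripts are amplified, fluorescently labelled and sized by capillary electrophoresis. DMSO defines baseline.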

Test [15] can be described thus: ATG_ERE_CIS: Attagene CIS-FACTORIAL HepG2 Assay for Estrogen Response Element (ERE) (AID 2282940). Particulars: HepG2 ERE cis-reporter, Attagene RNA transcript; actives raise or lower the signal. The method, boiled down:
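Cells used were human hepatoma HepG2, transfected with multiple reporter transcription units under cis-regulatory promoters. Reporter mRNA, read 24 h post-dosing via fluorescent RT-PCR products on capillary electrophoresis, was fitted bidirectionally relative to DMSO.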

Test [16] in a line: ATG_Ets_CIS: Attagene CIS-FACTORIAL HepG2 Assay for human Erythroblast Transformation Specific (ETS) (AID 2282941). Particulars: HepG2 ETS cis-reporter transcription, actives raise or lower the signal. The procedure, abridged:
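Cis-regulated reporter mRNA induction in HepG2 (transient transfection), 24 h exposure, RT-PCR plus capillary electrophoresis detection; DMSO serves as negative control and baseline.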

For test [17], the target named is Hepatocyte nuclear factor 3-beta (Homo sapiens) (UniProt Q9Y261). The test can be described thus: ATG_FoxA2_CIS: Attagene CIS-FACTORIAL HepG2 Assay for human Forkhead box A2 (FOXA2) (AID 2282942). Particulars: HepG2 cis-reporter transcription factor activity, 24 h; actives raise or lower the signal. The method, boiled down: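 HepG2 transiently transfected with a multiplexed cis-promoter reporter library read endogenous FOXA2 activity. After 24 h compound exposure, reporter mRNA was quantified by RT-PCR, HpaI digestion and capillary electrophoresis. Bidirectional fit against DMSO.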
Chain of Hepatocyte nuclear factor 3-beta (Homo sapiens) (Q9Y261 whole entry, looked up): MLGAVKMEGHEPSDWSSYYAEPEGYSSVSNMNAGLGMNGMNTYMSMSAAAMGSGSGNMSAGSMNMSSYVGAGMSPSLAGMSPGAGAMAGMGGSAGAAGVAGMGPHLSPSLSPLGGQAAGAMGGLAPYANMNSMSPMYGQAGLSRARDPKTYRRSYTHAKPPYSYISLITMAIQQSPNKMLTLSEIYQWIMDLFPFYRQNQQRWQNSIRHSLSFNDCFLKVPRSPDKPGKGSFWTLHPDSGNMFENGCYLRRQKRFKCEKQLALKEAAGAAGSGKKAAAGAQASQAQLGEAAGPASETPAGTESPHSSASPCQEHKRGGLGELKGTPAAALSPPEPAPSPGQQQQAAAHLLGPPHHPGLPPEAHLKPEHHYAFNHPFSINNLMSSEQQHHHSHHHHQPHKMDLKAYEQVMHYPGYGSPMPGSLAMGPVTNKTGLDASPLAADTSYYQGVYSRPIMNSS

Test [18] is described as follows: ATG_FoxO_CIS: Attagene CIS-FACTORIAL HepG2 Assay for human Forkhead box O (FoxO) (AID 2282943). Particulars: HepG2 Attagene cis-reporter, FoxO element, mRNA; actives raise or lower the signal. The procedure, abridged: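 Endogenous transcription factor activity read from multiplexed cis-promoter reporter transcripts in transiently transfected HepG2, 24 h after dosing. Reporter RNA measured via RT-PCR plus capillary electrophoresis of FAM-labeled products; gain or loss relative to DMSO.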

A short description of test [19]: ATG_GATA_CIS: Attagene CIS-FACTORIAL HepG2 Assay for human GATA Binding Protein (AID 2282944). Particulars: HepG2 GATA cis-element reporter, Attagene multiplex mRNA; actives raise or lower the signal. The procedure, abridged: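 Endogenous transcription factor activity was captured through cis-promoter-driven reporters in transfected HepG2 cells. After 24 h exposure, reporter transcripts were quantified by RT-PCR with fluorescent capillary electrophoresis, and responses fitted both directions against DMSO.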

In test [20] the target is Retinoic acid receptor alpha (Homo sapiens) (UniProt P10276). Kind of test: ATG_DR5_RAR_CIS: Attagene CIS-FACTORIAL HepG2 Assay for human Retinoic Acid Receptor Alpha (RARE), DR5 submotif (AID 2282934). The note with it: HepG2 Attagene cis-factorial RARE DR5 reporter, mRNA; actives raise or lower the signal. The procedure, abridged:
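Reporter transcripts from a DR5-regulated unit, measured via RT-PCR plus capillary electrophoresis, reflect endogenous RAR activity in transiently transfected human HepG2 liver cells. Exposure lasted 24 h; gain or loss of signal scored against DMSO.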

Here are results for 7 compounds from PubChem BioAssay (EPA / NIEHS).

Calls of active or inactive are those of the source. The calls were made as follows: active = hit-call score of the fitted dose curve at least 0.9, where 1 is the maximum; inactive = score below 0.9.

Chain of CCAAT/enhancer-binding protein beta (Homo sapiens) (P17676 whole entry, looked up, the tested form may be a part): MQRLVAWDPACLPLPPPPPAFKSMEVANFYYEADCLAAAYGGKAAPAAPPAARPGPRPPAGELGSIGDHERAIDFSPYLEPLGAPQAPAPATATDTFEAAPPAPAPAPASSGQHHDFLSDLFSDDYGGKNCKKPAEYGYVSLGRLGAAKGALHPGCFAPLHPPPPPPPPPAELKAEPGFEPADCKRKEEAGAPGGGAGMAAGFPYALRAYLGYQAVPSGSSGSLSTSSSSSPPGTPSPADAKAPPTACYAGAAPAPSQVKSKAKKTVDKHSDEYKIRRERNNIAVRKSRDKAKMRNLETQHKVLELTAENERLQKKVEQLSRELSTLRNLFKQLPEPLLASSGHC
Chain of Transcription factor E2F1 (Homo sapiens) (Q01094 whole entry, looked up): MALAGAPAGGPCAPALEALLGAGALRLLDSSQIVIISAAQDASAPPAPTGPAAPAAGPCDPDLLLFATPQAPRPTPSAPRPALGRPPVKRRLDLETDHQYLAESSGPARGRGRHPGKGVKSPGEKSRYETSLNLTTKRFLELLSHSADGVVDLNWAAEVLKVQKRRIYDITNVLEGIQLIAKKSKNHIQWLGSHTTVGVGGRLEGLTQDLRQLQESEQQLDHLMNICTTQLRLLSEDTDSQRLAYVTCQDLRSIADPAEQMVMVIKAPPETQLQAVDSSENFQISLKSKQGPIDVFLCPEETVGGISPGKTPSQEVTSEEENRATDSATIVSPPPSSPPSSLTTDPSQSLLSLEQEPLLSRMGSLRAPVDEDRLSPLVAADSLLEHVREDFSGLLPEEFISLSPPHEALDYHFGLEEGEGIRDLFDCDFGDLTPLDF
Chain of Retinoic acid receptor alpha (Homo sapiens) (P10276 whole entry, looked up): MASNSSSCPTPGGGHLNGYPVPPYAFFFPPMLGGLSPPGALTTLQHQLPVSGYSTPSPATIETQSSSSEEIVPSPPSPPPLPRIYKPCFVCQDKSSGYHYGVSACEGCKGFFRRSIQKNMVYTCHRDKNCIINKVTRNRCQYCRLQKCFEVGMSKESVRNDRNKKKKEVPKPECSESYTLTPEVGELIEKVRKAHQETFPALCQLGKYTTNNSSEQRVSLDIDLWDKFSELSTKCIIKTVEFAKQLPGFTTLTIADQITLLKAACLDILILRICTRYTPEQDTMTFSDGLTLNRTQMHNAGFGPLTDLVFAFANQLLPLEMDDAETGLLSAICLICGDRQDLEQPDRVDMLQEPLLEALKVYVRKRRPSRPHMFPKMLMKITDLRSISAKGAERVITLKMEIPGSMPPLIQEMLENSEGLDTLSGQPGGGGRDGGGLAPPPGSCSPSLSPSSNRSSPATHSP

As for `COCCOCCOC`, the call in [1], in test [2], in test [3], in [4], in test [5] and in [6] was inactive. For the same compound, the result in test [7], in test [8], in [9], in test [10], in [11] and in test [12] was inactive. Besides, the call in test [13], in [14], in [15], in test [16], in test [17] and in test [18] was inactive. Moreover, the compound was called inactive in test [19].

`O=[N+]([O-])C(CO)(CO)CO`: the compound was called inactive in test [1], in test [2], in test [3], in test [4], in test [5] and in test [7]. In addition, the outcome in test [8], in test [9], in [20], in [10], in test [11] and in test [12] was inactive. Further, the outcome in test [13], in test [14], in [15], in test [16], in test [17] and in test [18] was inactive. Besides, in test [19], the call was inactive. Besides, in test [6], the half-maximal activity concentration (AC50) (commonly the midpoint of the concentration-response curve, whichever way the signal moves) is 68.9 µM (active).

Regarding `Cc1ccccc1Cl`, the compound was called inactive in test [1], in test [2], in test [3], in [4], in [5] and in test [6]. Moreover, the call in test [7], in test [8], in test [9], in [10], in test [11] and in test [12] was inactive. Besides, the outcome in test [13], in [14], in test [15], in [16], in [17] and in [18] was inactive. Moreover, the compound was called inactive in [19].

As to `NC(=O)Cn1c(=O)cc(CCN2CCN(c3nccc4sccc34)CC2)c2ccc(F)cc21`, the call in [1], in [2], in [3], in test [5], in test [6] and in test [7] was inactive. In addition, the result in test [8], in test [9], in test [10], in [11], in [12] and in [13] was inactive. For the same compound, the result in test [14], in test [15], in test [16], in test [17], in [18] and in test [19] was inactive. Besides, the AC50 in test [4] was 100 µM (active).

For `CC(=O)Oc1ccccc1C(=O)O`, the compound was called inactive in test [1], in test [2], in [3], in test [4], in test [5] and in test [6]. Besides, the compound was called inactive in [8], in test [9], in [20], in [10], in test [11] and in test [12]. Also, the compound was called inactive in test [13], in test [14], in test [15], in [16], in [17] and in [18]. For the same compound, in test [19], the compound was called inactive. Also, the AC50 in test [7] was 61.1 µM (active).

In the case of `CC(=O)C(C)=CC1C(C)=CCCC1(C)C` (stereo unspecified), the compound was classed as inactive in test [1], in [2], in [3], in test [4], in test [5] and in test [6]. The compound was called inactive in test [7], in [8], in test [9], in test [10], in test [11] and in [12]. The call in [13], in [14], in test [16], in test [17], in test [18] and in [19] was inactive. The AC50 in test [15] is 33.4 µM (active).

For `OC[C@@H](O)[C@@H](O)[C@H](O)[C@H](O)CO`, the result in test [1], in [2], in [3], in test [4], in test [5] and in test [6] was inactive. Besides, the outcome in test [7], in test [8], in [9], in [20], in test [10] and in test [11] was inactive. Further, the compound was called inactive in test [12], in test [13], in test [14], in [15], in test [16] and in test [17]. In addition, the compound was classed as inactive in [18] and in test [19].
